# Test results published in the OligoGym collection.
# Biological target: ADRA2B
# Assay: pooled miR-30 sensor sort-seq; sequence = guide strand
# Details: shRNA
# Further: reference of the scale not given here.
row,Sequence,sensor-assay potency score (higher = more potent)
1,TAACAGGGTTCAGTGAGCTGTT,-0.17
2,TTGTACTCCAGCGCGCGGCTCA,-0.722
3,AAGATGGTGTAGATAACAGGGT,-0.352
4,TTTATTGATAAAATAGCTCAGA,-0.103
5,AACGCCAATGACCACAGCCAGC,-1.54
6,TAGACAAGGATCATGATGAGGC,0.0762
7,AAATCTAGCAGGTCCATCTGGC,-0.198
8,TACACCTCGCACCACGTGCGCC,-1.33
9,TGTCCGTTGACCTCTCTGGCAG,-0.964
10,TACTCTGGCCTCAACAACCCAC,-0.575
11,TCCTGGTTGAGCTTGCACTGGG,-0.653
12,TCGAGCGCCAGGTACACCTCGC,-0.894
13,TTTTTGGTTCTCTAGTGTGTTC,-1.08
14,TTCAGTGAGCTGTTGCAGTAGC,0.233
15,AAGGTGAAGCGCTTCTCCCGGG,-0.311
16,TTGAAATAGTGATTCTGTCTGC,0.106
17,TAGCGTAATAACTCAGACCTTT,0.245
18,TTCCAAATCTAGCAGGTCCATC,-1.43
19,TTGGAGTTGTACTCCAGCGCGC,-0.762
